Test results as given in PubChem BioAssay (Tox21).
Calls of active or inactive are those of the source. Unless noted, calls come from the whole dose curve; as a rule, active = well fitted curve in the direction sought with a large enough effect in the repeat runs; inconclusive = weak or mixed curves; inactive = no such curve, though single readings can be large; an effect the other way counts as inactive or inconclusive.

What was measured:
[1] = qHTS assay to identify small molecule antagonists of the thyroid receptor (TR) signaling pathway - cell viability counter screen (AID 743064); note: nearly all actives have a fitted effect of over 50% in size
Method in brief: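 Compounds were tested on GH3.TRE-Luc cells in the presence of T3 at 1 nM final. Following 23.5 h at 37 °C, cell viability was quantified by CellTiter-Fluor.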

[2] = test system: thyroid hormone receptor (rat, GH3 cells); assay: qHTS assay to identify small molecule agonists of the thyroid receptor (TR) signaling pathway (AID 743066; calls by dose curve; note: potency is the fitted concentration of half-maximal effect)
[3] = qHTS assay to identify small molecule antagonists of the estrogen receptor alpha (ER-alpha) signaling pathway - cell viability counter screen (AID 743074; calls by dose curve;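 note: HEK293 cells carrying ER-alpha-UAS-bla reporter stimulated with 17beta-estradiol; nearly all actives have a fitted effect of over 45% in size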)
[4] = qHTS assay to identify small molecule antagonists of the estrogen receptor alpha (ER-alpha) signaling pathway using the BG1 cell line - cell viability counter screen (AID 743081);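 note: compound given together with 17beta-estradiol as the ER stimulus; series mostly up to about 70 µM; nearly all actives have a fitted effect of over 45% in size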
[5] = biological target: Aromatase (Homo sapiens) (UniProt P11511); assay: qHTS assay to identify aromatase inhibitors (AID 743083); note: series mostly up to about 70 µM; nearly all actives have a fitted effect of over 55% in size
Aromatase (Homo sapiens), sequence (P11511 whole entry, looked up): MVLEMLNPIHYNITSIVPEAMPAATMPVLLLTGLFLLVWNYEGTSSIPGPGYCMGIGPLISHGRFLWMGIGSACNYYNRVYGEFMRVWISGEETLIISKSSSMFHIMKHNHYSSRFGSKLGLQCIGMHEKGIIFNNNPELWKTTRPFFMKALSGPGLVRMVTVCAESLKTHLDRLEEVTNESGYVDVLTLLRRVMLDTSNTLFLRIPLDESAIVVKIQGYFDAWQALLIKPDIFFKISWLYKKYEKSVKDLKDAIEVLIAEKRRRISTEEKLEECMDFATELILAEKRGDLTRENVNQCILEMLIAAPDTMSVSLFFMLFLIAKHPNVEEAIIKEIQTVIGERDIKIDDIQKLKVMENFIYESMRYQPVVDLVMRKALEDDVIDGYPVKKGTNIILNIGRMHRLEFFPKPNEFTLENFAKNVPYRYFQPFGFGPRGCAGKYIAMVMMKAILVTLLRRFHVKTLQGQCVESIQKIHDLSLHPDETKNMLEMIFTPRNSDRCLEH

[6] = qHTS assay to identify aromatase inhibitors - cell viability counter screen (AID 743084);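 note: cells stimulated with testosterone during compound exposure; nearly all actives have a fitted effect of over 55% in size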
[7] = biological target: Aryl hydrocarbon receptor (Homo sapiens) (UniProt P35869); assay: qHTS assay to identify small molecule that activate the aryl hydrocarbon receptor (AhR) signaling pathway (AID 743085); note: nearly all actives have a fitted effect of over 15% in size; note: potency is the fitted concentration of half-maximal effect;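 for activation: HG2L7.5c1 human HepG2 liver cells with stably integrated DRE-driven firefly reporter; series mostly up to about 70 µM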
Aryl hydrocarbon receptor (Homo sapiens), sequence (P35869 whole entry, looked up): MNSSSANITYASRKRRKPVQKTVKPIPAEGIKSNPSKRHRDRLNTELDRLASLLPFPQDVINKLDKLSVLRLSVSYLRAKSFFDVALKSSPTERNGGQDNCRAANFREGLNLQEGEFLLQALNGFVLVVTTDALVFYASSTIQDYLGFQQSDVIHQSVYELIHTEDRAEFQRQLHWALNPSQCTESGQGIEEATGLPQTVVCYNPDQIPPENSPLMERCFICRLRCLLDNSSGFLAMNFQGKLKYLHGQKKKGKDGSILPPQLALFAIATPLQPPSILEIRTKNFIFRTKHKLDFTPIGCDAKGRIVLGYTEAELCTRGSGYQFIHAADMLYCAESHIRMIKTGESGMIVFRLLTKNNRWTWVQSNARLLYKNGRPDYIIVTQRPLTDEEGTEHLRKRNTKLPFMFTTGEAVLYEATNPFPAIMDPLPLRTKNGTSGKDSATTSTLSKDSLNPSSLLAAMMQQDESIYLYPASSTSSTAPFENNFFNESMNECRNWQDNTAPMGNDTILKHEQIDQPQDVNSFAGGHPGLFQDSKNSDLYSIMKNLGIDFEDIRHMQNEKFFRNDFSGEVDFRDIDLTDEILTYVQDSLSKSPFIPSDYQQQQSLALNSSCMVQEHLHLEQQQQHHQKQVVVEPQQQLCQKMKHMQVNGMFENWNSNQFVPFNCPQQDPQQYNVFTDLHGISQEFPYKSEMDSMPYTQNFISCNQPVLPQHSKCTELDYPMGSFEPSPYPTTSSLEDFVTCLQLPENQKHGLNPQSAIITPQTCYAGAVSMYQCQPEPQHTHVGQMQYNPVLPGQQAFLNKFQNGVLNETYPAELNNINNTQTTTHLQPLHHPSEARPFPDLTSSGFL
Method in brief: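 24 h compound exposure, 37C, HepG2-derived HG2L7.5c1 cells with DRE-responsive luciferase. Readouts: fluorescence viability, then luminescence at room temperature after 30 min.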

[8] = qHTS assay to identify small molecule that activate the aryl hydrocarbon receptor (AhR) signaling pathway - cell viability counter screen (AID 743086);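 note: HepG2 liver cells carrying the AhR DRE luciferase reporter; series mostly up to about 70 µM; nearly all actives have a fitted effect of over 45% in size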
Method in brief: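 HepG2-AhR-luc (HG2L7.5c1) cells, 4000/well, were preincubated 5 h at 37C, exposed to compound in qHTS format for 24 hr at 37C, then given CellTiter-Fluor for 30 min; viability was read as fluorescence in the reporter wells.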

[9] = biological target: Peroxisome proliferator-activated receptor gamma (Homo sapiens) (UniProt P37231); assay: qHTS assay to identify small molecule agonists of the peroxisome proliferator-activated receptor gamma (PPARg) signaling pathway (AID 743094; active = well fitted activation curve with a large enough effect in the signal ratio in the repeat runs, not every such curve was filed as active; inconclusive = weak or mixed curves, or effect the other way; inactive = no such curve, though single readings can be large or run the other way; the % refers to the signal ratio)
Peroxisome proliferator-activated receptor gamma (Homo sapiens), sequence (P37231 whole entry, looked up): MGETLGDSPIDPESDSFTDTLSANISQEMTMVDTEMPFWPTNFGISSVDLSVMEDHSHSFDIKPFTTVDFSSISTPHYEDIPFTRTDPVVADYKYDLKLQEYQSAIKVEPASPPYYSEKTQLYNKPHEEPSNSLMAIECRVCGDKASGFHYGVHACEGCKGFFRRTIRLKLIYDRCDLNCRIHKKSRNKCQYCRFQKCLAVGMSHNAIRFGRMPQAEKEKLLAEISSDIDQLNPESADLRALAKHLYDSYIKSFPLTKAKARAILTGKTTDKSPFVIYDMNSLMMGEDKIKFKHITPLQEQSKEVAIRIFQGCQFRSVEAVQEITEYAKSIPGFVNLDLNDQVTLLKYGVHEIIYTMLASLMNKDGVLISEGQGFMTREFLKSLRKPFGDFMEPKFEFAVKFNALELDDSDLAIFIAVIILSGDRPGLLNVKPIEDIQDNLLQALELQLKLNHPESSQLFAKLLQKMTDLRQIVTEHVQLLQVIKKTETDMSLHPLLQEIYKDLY
Method in brief: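 Agonism was assessed in a beta-lactamase reporter system, HEK293H cells with a stably integrated UAS-bla construct under PPARg control; the 17 h treatment at 37C preceded a 1 h room-temperature FRET substrate read.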

[10] = biological target: Peroxisome proliferator-activated receptor gamma (Homo sapiens) (UniProt P37231); assay: qHTS assay to identify small molecule antagonists of the peroxisome proliferator-activated receptor gamma (PPARg) signaling pathway (AID 743191; calls by dose curve; note: series mostly up to about 63 µM; nearly all actives have a fitted effect of over 30% in size)
Method in brief: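 GeneBLAzer PPARg UAS-bla HEK293H cells carrying a UAS-driven beta-lactamase reporter were plated at 3000 cells/well, preincubated 5 h at 37C, then given compound for 17 h at 37C; LiveBLAzer B/G FRET substrate was read after 1 h at room temperature.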

[11] = qHTS assay to identify small molecule antagonists of the peroxisome proliferator-activated receptor gamma (PPARg) signaling pathway - cell viability counter screen (AID 743194); note: nearly all actives have a fitted effect of over 55% in size; note: potency is the fitted concentration of half-maximal effect
Method in brief: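 PPARg-UAS-bla HEK293H cells were plated, rested 5 h at 37 C, then treated with compounds plus rosiglitazone (50 nM final) for 17 h at 37 C; viability was then read by CellTiter-Glo luminescence after 30 min at room temperature.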

[12] = qHTS assay for small molecule agonists of the antioxidant response element (ARE) signaling pathway - cell viability counter screen (AID 743203; calls by dose curve; note: nearly all actives have a fitted effect of over 55% in size)
Method in brief: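 ATP content via CellTiter-Glo luminescence served as the viability measure. Cells: ARE-bla HepG2, 2,000 per well. Exposure: 16 hrs, 37C/5% CO2.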

[13] = qHTS assay for small molecule activators of the heat shock response signaling pathway (AID 743210; active = well fitted activation curve with a large enough effect in the signal ratio in the repeat runs, with a control signal flat, not every such curve was filed as active; inconclusive = weak or mixed curves; the % refers to the signal ratio; note: series mostly up to about 63 µM)
Method in brief: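 Heat shock element–beta-lactamase HeLa reporter cells; qHTS with compounds for 5 h at 37 C; detection by FRET substrate fluorescence after 2.5 h at RT.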

[14] = qHTS assay for small molecule agonists of the antioxidant response element (ARE) signaling pathway (AID 743202; active = well fitted activation curve with a large enough effect in the signal ratio in the repeat runs, not every such curve was filed as active; inconclusive = weak or mixed curves, or effect the other way; inactive = no such curve, though single readings can be large or run the other way; the % refers to the signal ratio)
Method in brief: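 Following a 16 h, 37 C exposure of reporter HepG2 cells (ARE-driven beta-lactamase, 2,000 cells/well) to compounds, FRET substrate was applied for 2 h at room temperature and fluorescence intensity recorded.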

[15] = qHTS assay for small molecule activators of the heat shock response signaling pathway - cell viability counter screen (AID 743209); note: nearly all actives have a fitted effect of over 50% in size
Method in brief: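 Compounds dissolved in DMSO were added to overnight-plated HSE-bla HeLa cells and left 5 h at 37 C. Cell viability was quantified by luminescence using CellTiter-Glo.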

[16] = qHTS assay to identify small molecule antagonists of the thyroid receptor (TR) signaling pathway (AID 743065); note: nearly all actives have a fitted effect of over 55% in size; note: potency is the fitted concentration of half-maximal effect
Method in brief: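 GH3.TRE-Luc rat pituitary cells carrying two TR response elements driving luciferase were plated for 4 h, given compound plus 1 nM T3 (final), and incubated 23.5 h at 37 C. ONE-Glo luminescence measured reporter inhibition; CellTiter-Fluor fluorescence tracked cytotoxicity.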

[17] = biological target: Estrogen receptor (Homo sapiens) (UniProt P03372); assay: qHTS assay to identify small molecule antagonists of the estrogen receptor alpha (ER-alpha) signaling pathway (AID 743069; active = well fitted curve in the direction sought with a large enough effect in the signal ratio in the repeat runs, not every such curve was filed as active; inconclusive = weak or mixed curves, or effect the other way; inactive = no such curve, though single readings can be large or run the other way; the % refers to the signal ratio; note: potency is the fitted concentration of half-maximal effect)
Estrogen receptor (Homo sapiens), sequence (P03372 whole entry, looked up): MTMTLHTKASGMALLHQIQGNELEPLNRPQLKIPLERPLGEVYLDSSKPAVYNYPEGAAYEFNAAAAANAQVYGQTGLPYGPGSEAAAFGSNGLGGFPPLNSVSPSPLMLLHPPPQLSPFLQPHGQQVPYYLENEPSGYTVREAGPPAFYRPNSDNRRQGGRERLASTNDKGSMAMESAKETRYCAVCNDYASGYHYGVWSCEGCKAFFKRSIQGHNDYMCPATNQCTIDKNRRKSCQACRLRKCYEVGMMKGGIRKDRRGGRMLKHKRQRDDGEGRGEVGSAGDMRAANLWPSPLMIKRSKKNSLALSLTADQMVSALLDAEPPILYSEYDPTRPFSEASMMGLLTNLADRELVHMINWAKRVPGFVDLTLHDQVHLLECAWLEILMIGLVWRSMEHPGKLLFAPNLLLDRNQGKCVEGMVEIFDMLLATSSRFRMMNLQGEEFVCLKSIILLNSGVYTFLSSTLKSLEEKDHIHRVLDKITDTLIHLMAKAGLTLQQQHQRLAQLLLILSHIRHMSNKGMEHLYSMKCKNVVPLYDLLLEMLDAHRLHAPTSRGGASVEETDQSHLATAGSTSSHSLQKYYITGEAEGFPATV
Method in brief: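 A 17beta-estradiol challenge was applied right after compound transfer to ER-alpha-UAS-bla HEK293 cells previously kept in charcoal-stripped serum. Plates stood 18 hr at 37C and 5% CO2; fluorescence was read following 2 hr FRET substrate loading at room temperature.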

[18] = biological target: Estrogen receptor (Homo sapiens) (UniProt P03372); assay: qHTS assay to identify small molecule agonists of the estrogen receptor alpha (ER-alpha) signaling pathway (AID 743075; calls by dose curve;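 note: HEK293 GripTite cells with ER-alpha and UAS-driven beta-lactamase reporter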)
[19] = biological target: Estrogen receptor (Homo sapiens) (UniProt P03372); assay: qHTS assay to identify small molecule agonists of the estrogen receptor alpha (ER-alpha) signaling pathway using the BG1 cell line (AID 743079); note: nearly all actives have a fitted effect of over 20% in size; note: potency is the fitted concentration of half-maximal effect
[20] = qHTS assay to identify small molecule antagonists of the estrogen receptor alpha (ER-alpha) signaling pathway using the BG1 cell line (AID 743080; calls by dose curve;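 note: BG1 cells stimulated with 17beta-estradiol alongside compound; series mostly up to about 70 µM; nearly all actives have a fitted effect of over 25% in size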)
Method in brief: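 Quantitative HTS on the Tox21 10K library: BG1 cells with endogenous ER-alpha and ERE-luciferase reporter, 17beta-estradiol stimulation, 21.5 h compound exposure, luminescence endpoint with parallel fluorescence cytotoxicity counter-read.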

Measured: Potency

Cc1onc(-c2ccccc2)c1-c1ccc(S(N)(=O)=O)cc1
not listed: [14] | [15] | [16] | [17] | [18] | [19] | [20]
inactive: all other assays above

Cc1c(F)cc2c(=O)c(C(=O)O)cn3c2c1CCC3C (stereo not drawn)
inactive: [14] | [12] | [15] | [13]

Cc1ccccc1C(=O)O
not listed: [1] | [6] | [13] | [14] | [17] | [18] | [19] | [20]
inactive: all other assays above

COc1ccc(COC=O)cc1
not listed: [1] | [8] | [10] | [13]
inactive: all other assays above

C1C2OC2C2C1C1CC2C2OC12 (stereo not drawn)
not listed: [1] | [10] | [17] | [18] | [19] | [20]
inactive: all other assays above

Nc1[nH]c(=O)ncc1F
not listed: [1] | [2] | [16] | [20]
inactive: all other assays above

CC(C)(C)N(CCO)CCO
not listed: [1] | [20]
inactive: all other assays above

CCCCCCC(CCCCCCCCCCC(=O)OCC(COC(C)=O)OC(C)=O)OC(C)=O (stereo not drawn)
not listed: [1] | [9] | [10] | [14] | [20]
inactive: all other assays above

CC(C)CCCC(C)NCCC(C)C (stereo not drawn)
inactive: [10] | [11] | [12] | [15] | [13]

CC1(C)OC(=O)Nc2ccc(Br)cc21
inactive: [11] | [14] | [12] | [13]

c1ccc2cnncc2c1
not listed: [1] | [8]
inactive: all other assays above

CCCCCCOC(=O)CC(CC(=O)OCCCCCC)(OC(=O)CCC)C(=O)OCCCCCC
not listed: [1] | [10]
inactive: all other assays above

CCCC(C)CO (stereo not drawn)
not listed: [1] | [8] | [10] | [15] | [17] | [18] | [19] | [20]
inactive: all other assays above

CC(C)(O)C(=O)c1ccc(OCCO)cc1
not listed: [1] | [3] | [11] | [20]
inactive: all other assays above

Nc1ccn(C2CO[C@H](CO)O2)c(=O)n1 (stereo partly drawn)
not listed: [1] | [10] | [13]
inactive: all other assays above

CCOC(=O)[C@H](CCc1ccccc1)N[C@@H](C)C(=O)N1CCC[C@H]1C(=O)O
inactive: [2] | [3] | [4] | [5] | [6] | [7] | [9] | [11] | [12] | [15] | [13]

O=C1CC2(CCCC2)CC(=O)N1
inactive: [10] | [11] | [14] | [12] | [15] | [13]

CCCCCCC(=O)OCC
not listed: [1] | [10] | [14] | [19]
inactive: all other assays above

CN(C)CCn1nnnc1SCC1=C(C(=O)O)N2C(=O)[C@@H](NC(=O)Cc3csc(N)n3)[C@H]2SC1
not listed: [1] | [3] | [14] | [17] | [18] | [19] | [20]
inactive: all other assays above

COc1ccc2cc(C=O)ccc2c1
inactive: [11] | [14] | [12] | [15] | [13]

Nc1ncnc2c1ncn2Cc1c(F)cccc1Cl
inactive: [10] | [11] | [14] | [12] | [15] | [13]

CO[Si](OC)(OC)OC
not listed: [1] | [8] | [10] | [16] | [17] | [18] | [19] | [20]
inactive: all other assays above

NC1CCN(c2cccc(Cl)n2)CC1
not listed: [1] | [4] | [8] | [16] | [17] | [18] | [19] | [20]
inactive: all other assays above

O=C(CCOCCOCCOCCOCCC(=O)Nc1c(I)cc(I)c(C(=O)O)c1I)Nc1c(I)cc(I)c(C(=O)O)c1I
inactive: [11] | [14] | [12] | [15] | [13]

Cn1ccc2cc3c(cc21)CCN3C(=O)Nc1cccnc1
active: [19] 5.31 µM | [7] 0.335 µM
not listed: [1] | [10] | [14] | [16] | [17] | [18] | [20]
inactive: all other assays above

CO
not listed: [1] | [8] | [9] | [10] | [17] | [18] | [19] | [20]
inactive: all other assays above

COc1ccc(NC(C)=O)cc1
inactive: [16] | [2] | [4] | [5] | [6] | [7] | [9] | [11] | [12] | [15] | [13]

CSc1nc(NC2CC2)nc(NC(C)(C)C)n1
inactive: [2] | [3] | [4] | [5] | [6] | [8] | [9] | [10] | [11] | [12] | [15]

O=[N+]([O-])c1ccc(CCO)cc1
not listed: [1] | [10] | [20]
inactive: all other assays above

CN(C)CCOC(c1ccc(Cl)cc1)c1ccccn1 (stereo not drawn)
not listed: [1] | [5] | [10] | [12] | [14] | [16] | [20]
inactive: all other assays above

O=c1[nH]c2ccccc2c(=O)n1CCCl
inactive: [11] | [12] | [15] | [13]

O=c1[nH]c(=O)n([C@H]2O[C@H](CO)[C@@H](O)[C@@H]2O)cc1/C=C\Br
inactive: [14] | [12] | [15]

CCn1c(=O)c2c(nc(/C=C/c3ccc(OC)c(OC)c3)n2C)n(CC)c1=O
inactive: [11] | [14] | [12] | [15] | [13]

CCC(=O)c1cccc(Cl)c1
not listed: [1] | [11] | [17] | [18] | [19] | [20]
inactive: all other assays above

O=C(O)C1CCC1
inactive: [10] | [11] | [12] | [15] | [13]

Nc1nc(F)nc2c1ncn2[C@@H]1O[C@H](CO)[C@@H](O)[C@@H]1O
active: [16] 18.8 µM
not listed: [1] | [10] | [14]
inactive: all other assays above

CNC(=O)c1c(I)c(NC(=O)CCCCC(=O)Nc2c(I)c(C(=O)O)c(I)c(C(=O)NC)c2I)c(I)c(C(=O)O)c1I
inactive: [10] | [11] | [14] | [12] | [15] | [13]

CC(=O)c1ccc(C)cc1
not listed: [1] | [2] | [8] | [16]
inactive: all other assays above

O=C(O)Cc1cc(I)c(Oc2cc(I)c(O)c(I)c2)c(I)c1
active: [2] 0.003 µM | [17] 15.2 µM [inconclusive] | [11] 19.1 µM
inactive: [3] | [18] | [20] | [4] | [5] | [6] | [7] | [8] | [15]
